Reference: the antibiotic and cytotoxicity screens of Wong et al. (2023)
Out of some 39,000 compounds screened, about 500 (1.3%) were called active. What follows is part of a selection rich in actives, with near analogues and random picks from the rest.

These compounds were tested on S. aureus RN4220 (assay: growth inhibition call (relative growth <= 0.2)). Settings: 50 µM.
`O=C(CCCN1CCC(O)(c2ccc(Cl)cc2)CC1)c1ccc(F)cc1` was tested, and the growth inhibition call was “inactive”.
In the case of `CCCCc1nn(-c2ccccc2C(F)(F)F)c(=O)n1Cc1ccc(-c2ccccc2S(=O)(=O)NC(=O)c2sccc2C)cc1`, the growth inhibition call is reported as “active”.
For `N[C@H]1CCN(c2nc3c(cc2F)c(=O)c(C(=O)O)cn3-c2ccc(F)cc2F)C1`, the growth inhibition call was “active”.
With `COc1ccc(CN(C)C[C@H]2OCCCC[C@H](C)Oc3ccc(NS(=O)(=O)c4c(C)noc4C)cc3C(=O)N([C@@H](C)CO)C[C@@H]2C)cc1` the growth inhibition call was “inactive”.
`CCn1cc(C(=O)O)c(=O)c2cnc(N3CCCC3)nc21` was tested, and the growth inhibition call was “inactive”.
For `CC(C)CC#Cc1cnc2c(c1)C(=O)N([C@@H](C)CO)C[C@H](C)[C@@H](CN(C)C(=O)CCN1CCCCC1)O2`, the growth inhibition call was “inactive”.
For `Cc1noc(C)c1NC(=O)Nc1ccc2c(c1)C(=O)N([C@H](C)CO)C[C@@H](C)[C@H](CN(C)S(=O)(=O)c1ccc(Cl)cc1)OCCCC[C@@H](C)O2`, the growth inhibition call was “inactive”.
For `CC(C)NC(=O)N(C)C[C@@H]1Oc2ccc(NC(=O)CCN3CCOCC3)cc2C(=O)N([C@H](C)CO)C[C@@H]1C`, the growth inhibition call was “inactive”.
For `CC(C)NC(=O)Nc1cccc2c1O[C@@H](CN(C)S(=O)(=O)c1ccc(F)cc1)[C@H](C)CN([C@@H](C)CO)C2=O`, the growth inhibition call was “inactive”.
For `C[C@H]1CCCCO[C@@H](CN(C)C(=O)Nc2ccccc2)[C@@H](C)CN([C@@H](C)CO)C(=O)c2cc(NC(=O)c3ccccc3)ccc2O1`, the growth inhibition call was “inactive”.
For `Cc1noc(C)c1NC(=O)Nc1cccc2c1O[C@@H](CN(C)C(=O)Nc1ccc(C(F)(F)F)cc1)[C@@H](C)CN([C@H](C)CO)C2=O`, the growth inhibition call was “inactive”.
With `CO[C@@H]1CN(C)C(=O)c2ccc(NC(=O)C3CC3)cc2OC[C@H](C)N(C(=O)Cc2ccccn2)C[C@H]1C` the growth inhibition call was “inactive”.
In the case of `C[C@@H]1CCCCO[C@H](CN(C)S(=O)(=O)c2ccccc2)[C@@H](C)CN([C@H](C)CO)C(=O)c2cc(NC(=O)Nc3ccc(F)cc3)ccc2O1`, the growth inhibition call is reported as “inactive”.
In the case of `COc1ccc(CN(C)C[C@@H]2Oc3ccc(NC(=O)Nc4ccc(C(F)(F)F)cc4)cc3CC(=O)N([C@H](C)CO)C[C@@H]2C)cc1`, the growth inhibition call is reported as “inactive”.
For `C[C@@H]1CN([C@H](C)CO)C(=O)c2cc(NC(=O)C3CC3)ccc2O[C@@H]1CN(C)Cc1ccc(-c2ccccc2)cc1`, the growth inhibition call was “inactive”.
With `C[C@H]1CN([C@@H](C)CO)S(=O)(=O)c2ccc(C#CCN(C)C)cc2O[C@@H]1CN(C)C(=O)c1ccccc1F` the growth inhibition call was “inactive”.
For `C[C@H]1CN([C@@H](C)CO)C(=O)CCCn2nncc2CO[C@H]1CN(C)C(=O)Nc1cccc(C(F)(F)F)c1`, the growth inhibition call was “active”.
With `C[C@H]1CN([C@@H](C)CO)S(=O)(=O)c2ccc(C#Cc3ccc(F)cc3)cc2O[C@@H]1CN(C)C(=O)CN(C)C` the growth inhibition call was “inactive”.
In the case of `COc1ccc(NC(=O)N(C)C[C@@H]2OCCCC[C@H](C)Oc3ccc(NC(=O)c4ccccc4)cc3C(=O)N([C@@H](C)CO)C[C@@H]2C)cc1`, the growth inhibition call is reported as “inactive”.
For `COc1ccc(/C=C/CN2CCC(C(=O)N[C@@H](c3ccc(-c4ccccc4)cc3)c3cnccn3)CC2)cc1`, the growth inhibition call was “active”.
In the case of `C[C@@H]1CCCCO[C@H](CN(C)CC2CC2)[C@H](C)CN([C@@H](C)CO)C(=O)c2cc(NC(=O)Nc3ccc(C(F)(F)F)cc3)ccc2O1`, the growth inhibition call is reported as “active”.
For `c1ccc2c(c1)ccc1cc3c(ccc4ccccc43)cc12`, the growth inhibition call was “inactive”.
With `CCS(=O)(=O)N1CC[C@]2(CC1)CN([C@H](CO)c1c2c2ccc(cc2n1C)OC)C(=O)CN1CCOCC1` the growth inhibition call was “inactive”.
`C[C@@H]1CN([C@@H](C)CO)C(=O)c2cc(NS(=O)(=O)c3ccccc3)ccc2O[C@@H](C)CCCCO[C@@H]1CN(C)Cc1ccc2c(c1)OCO2` was tested, and the growth inhibition call was “inactive”.
With `C[C@H](CO)N1C[C@H](C)[C@H](CN(C)Cc2ccc(-c3ccccc3)cc2)Oc2c(NC(=O)NC3CCCCC3)cccc2C1=O` the growth inhibition call was “inactive”.
With `Cc1noc(C)c1NC(=O)N(C)C[C@@H]1Oc2ccc(NS(=O)(=O)c3cn(C)cn3)cc2CC(=O)N([C@H](C)CO)C[C@@H]1C` the growth inhibition call was “inactive”.
For `C[C@H]1CCCCO[C@H](CN(C)C)[C@@H](C)CN([C@@H](C)CO)C(=O)c2cc(NC(=O)CCCN(C)C)ccc2O1`, the growth inhibition call was “inactive”.
In the case of `O=C(C[C@@H]1CC[C@H]2[C@@H](COC[C@H](O)CN2C(=O)Nc2ccc(Cl)c(Cl)c2)O1)NCc1ccc(Cl)c(Cl)c1`, the growth inhibition call is reported as “active”.
`CON=C(C(=O)NC1C(=O)N2C(C(=O)[O-])=C(COC(N)=O)CSC12)c1ccco1.[Na+]` (stereo unspecified) was tested, and the growth inhibition call was “active”.
In the case of `C[C@H]1[C@H](NC(=O)/C(=N\OC(C)(C)C(=O)O)c2csc(N)n2)C(=O)N1S(=O)(=O)O`, the growth inhibition call is reported as “inactive”.
In the case of `O=C1O[C@@H](c2ccccc2)[C@@H](c2ccccc2)N2[C@@H](c3ccc(O)cc3)[C@]3(C(=O)Nc4ccc(C#CC5=CCCCC5)cc43)[C@@H](C(=O)N3CCCCCCC3)[C@H]12`, the growth inhibition call is reported as “inactive”.
For `COc1cc(CN2CCC(C(=O)N[C@@H](c3ccc(F)cc3)c3ccc4ccccc4n3)CC2)cc(OC)c1`, the growth inhibition call was “inactive”.
In the case of `C[C@H](CO)N1C[C@H](C)[C@@H](CN(C)Cc2ccc(-c3ccccc3)cc2)Oc2c(NS(=O)(=O)c3ccc(F)cc3)cccc2C1=O`, the growth inhibition call is reported as “inactive”.
In the case of `CO[C@H](CN(C)S(=O)(=O)c1cn(C)cn1)[C@@H](C)CN(C(=O)Nc1ccc(C(F)(F)F)cc1)[C@H](C)CO`, the growth inhibition call is reported as “active”.
For `C[C@@H]1CN([C@H](C)CO)C(=O)c2c(c3ccccc3n2C)-c2ccccc2CO[C@H]1CN(C)S(C)(=O)=O`, the growth inhibition call was “inactive”.
For `C[C@H](CO)N1C[C@H](C)[C@@H](CN(C)C(=O)Nc2ccc3c(c2)OCO3)OCCCC[C@H](C)Oc2ccc(NC(=O)Nc3ccc(F)cc3)cc2C1=O`, the growth inhibition call was “inactive”.
For `CN[C@H](CC(C)C)C(=O)N[C@H]1C(=O)N[C@@H](CC(N)=O)C(=O)N[C@H]2C(=O)N[C@H]3C(=O)N[C@H](C(=O)N[C@H](C(=O)O)c4cc(O)cc(O)c4-c4cc3ccc4O)[C@H](O)c3ccc(c(Cl)c3)Oc3cc2cc(c3O[C@@H]2O[C@H](CO)[C@@H](O)[C@H](O)[C@H]2O[C@H]2C[C@](C)(N)[C@H](O)[C@H](C)O2)Oc2ccc(cc2Cl)[C@H]1O`, the growth inhibition call was “active”.
With `C[C@H]1CN([C@@H](C)CO)C(=O)CCCn2nncc2CO[C@H]1CN(C)C(=O)Nc1ccc(C(C)(C)C)cc1` the growth inhibition call was “inactive”.
`C[C@@H]1CN([C@@H](C)CO)S(=O)(=O)c2ccc(C#CCN(C)C)cc2O[C@H]1CN(C)Cc1cccnc1` was tested, and the growth inhibition call was “inactive”.
In the case of `C[C@H]1CCCCO[C@H](CN(C)CC2CCCCC2)[C@@H](C)CN([C@@H](C)CO)C(=O)c2cc(NC(=O)CCC(F)(F)F)ccc2O1`, the growth inhibition call is reported as “inactive”.
With `C[C@H](CO)N1C[C@H](C)[C@@H](CN(C)C(=O)Nc2ccccc2)OCCCC[C@H](C)Oc2ccc(NC(=O)Nc3cccc4ccccc34)cc2C1=O` the growth inhibition call was “inactive”.
For `CO[C@@H]1CN(C)C(=O)c2ccc(NC(=O)Nc3ccc(F)cc3)cc2OC[C@@H](C)N(C(=O)c2ccc(F)cc2)C[C@H]1C`, the growth inhibition call was “inactive”.
In the case of `C[C@H]1CN([C@@H](C)CO)C(=O)c2cc(NC(=O)C3CCCCC3)ccc2O[C@H]1CN(C)Cc1ccc(Cl)c(Cl)c1`, the growth inhibition call is reported as “inactive”.
`COc1c(C)c2c(c(O)c1CC=C(C)CCC(=O)O)C(=O)OC2` was tested, and the growth inhibition call was “inactive”.
`C[C@@H]1CN([C@H](C)CO)C(=O)c2cc(C#CCN(C)C)cnc2O[C@@H]1CN(C)S(=O)(=O)c1cn(C)cn1` was tested, and the growth inhibition call was “inactive”.
In the case of `C[C@H]1CN([C@@H](C)CO)C(=O)Cc2cc(NC(=O)CCCCCC(=O)Nc3ccccc3N)ccc2O[C@H]1CN(C)Cc1ccc(C(F)(F)F)cc1`, the growth inhibition call is reported as “inactive”.
In the case of `NC(=O)N1C(=O)[C@H]2[C@H](C1=O)[C@H]1C=C(CCCO)[C@@H]2[C@H](c2cccs2)N1Cc1cc2c(cc1Br)OCO2`, the growth inhibition call is reported as “inactive”.
In the case of `C=CC1=C(C(=O)O)N2C(=O)[C@@H](NC(=O)/C(=N\OCC(=O)O)c3csc(N)n3)[C@H]2SC1`, the growth inhibition call is reported as “active”.
`C[C@H]1CN([C@@H](C)CO)S(=O)(=O)c2ccc(C#Cc3ccc(F)cc3)cc2O[C@H]1CN(C)C(=O)CN(C)C` was tested, and the growth inhibition call was “active”.
`C[C@@H]1CN([C@H](C)CO)S(=O)(=O)c2ccc(C#CC(C)(C)O)cc2O[C@H]1CN(C)Cc1ccccc1` was tested, and the growth inhibition call was “inactive”.
With `CC(C)(C)S(=O)N1Cc2cc(C(=O)N[C@@H]3CCN(Cc4ccccc4)C3)nc(-c3cccc(C#CCC4CCCC4)c3)c2[C@H]1CCO` (stereo partly specified) the growth inhibition call was “inactive”.
With `CCCCC(=O)OCC(=O)[C@]1(O)Cc2c(O)c3c(c(O)c2[C@@H](O[C@H]2C[C@H](NC(=O)C(F)(F)F)[C@H](O)[C@H](C)O2)C1)C(=O)c1c(OC)cccc1C3=O` the growth inhibition call was “inactive”.
With `CC(C)=CCc1c2c(c3occ(-c4ccc(O)cc4)c(=O)c3c1O)C=CC(C)(C)O2` the growth inhibition call was “inactive”.
For `C[C@@H]1CCCCO[C@@H](CN(C)Cc2ccccc2)[C@H](C)CN([C@H](C)CO)C(=O)c2cc(NC(=O)Nc3ccccc3)ccc2O1`, the growth inhibition call was “inactive”.
`C[C@H]1CN([C@@H](C)CO)C(=O)c2cc(NC(=O)CCN3CCOCC3)ccc2O[C@@H]1CN(C)Cc1ccc2c(c1)OCO2` was tested, and the growth inhibition call was “inactive”.
`C[C@@H]1O[C@@H](O[C@@H]2[C@@H](O)[C@H](OCCc3ccc(O)c(O)c3)O[C@H](CO)[C@H]2OC(=O)/C=C/c2ccc(O)c(O)c2)[C@H](O)[C@H](O)[C@H]1O` was tested, and the growth inhibition call was “inactive”.
In the case of `C[C@H]1CN([C@@H](C)CO)C(=O)c2cccc(NC(=O)Nc3ccc4c(c3)OCO4)c2O[C@@H]1CN(C)C(=O)Nc1ccc(C(F)(F)F)cc1`, the growth inhibition call is reported as “inactive”.
`Cc1noc(C)c1S(=O)(=O)Nc1ccc2c(c1)C(=O)N([C@H](C)CO)C[C@H](C)[C@H](CN(C)S(=O)(=O)c1c(C)noc1C)O2` was tested, and the growth inhibition call was “inactive”.
For `C[C@@H]1CN([C@@H](C)CO)C(=O)c2cc(NC(=O)c3ccccc3)ccc2O[C@@H](C)CCCCO[C@H]1CN(C)Cc1ccc2c(c1)OCO2`, the growth inhibition call was “inactive”.
`O=C(C[C@H]1CC[C@@H]2[C@H](COC[C@H](O)CN2S(=O)(=O)c2ccc(Cl)cc2)O1)NCC1CCCCC1` was tested, and the growth inhibition call was “active”.
For `C[C@H](CO)N1C[C@H](C)[C@H](CN(C)C)OCCCC[C@H](C)Oc2ccc(NS(=O)(=O)c3cn(C)cn3)cc2C1=O`, the growth inhibition call was “inactive”.
With `COC1(NC(=O)C(C(=O)[O-])c2ccc(O)cc2)C(=O)N2C(C(=O)[O-])=C(CSc3nnnn3C)COC21.[Na+].[Na+]` (stereo unspecified) the growth inhibition call was “active”.
For `C[C@@H]1CN([C@@H](C)CO)C(=O)c2cccc(NS(C)(=O)=O)c2O[C@@H]1CN(C)C(=O)Nc1ccc2c(c1)OCO2`, the growth inhibition call was “inactive”.
With `NC(CO)C(=O)O` (stereo unspecified) the growth inhibition call was “inactive”.
`COc1cc2nc(N3CCCN(Cc4ccccc4)CC3)nc(NC3CCN(Cc4ccccc4)CC3)c2cc1OC` was tested, and the growth inhibition call was “inactive”.
With `COc1ccc(-c2cc3c(c(CCc4ccccc4)n2)[Si](C(C)C)(C(C)C)O[C@H]3c2ccccc2)cn1` the growth inhibition call was “inactive”.
In the case of `COc1ccc(NC(=O)Nc2ccc3c(c2)CC(=O)N([C@@H](C)CO)C[C@H](C)[C@H](CN(C)S(=O)(=O)c2c(C)noc2C)O3)cc1`, the growth inhibition call is reported as “inactive”.
`O=C(C[C@@H]1CC[C@@H]2[C@H](COC[C@H](O)CN2C(=O)Nc2ccc(Cl)c(Cl)c2)O1)NCc1ccncc1` was tested, and the growth inhibition call was “inactive”.
With `COc1cccnc1N` the growth inhibition call was “inactive”.
For `C[C@H]1CN([C@@H](C)CO)C(=O)c2cc(C#CCN(C)C)cnc2O[C@@H]1CN(C)Cc1cccc(C(=O)O)c1`, the growth inhibition call was “inactive”.
`Cc1noc(C)c1S(=O)(=O)Nc1ccc2c(c1)C(=O)N([C@@H](C)CO)C[C@H](C)[C@@H](CN(C)S(=O)(=O)c1ccc(Cl)cc1)O2` was tested, and the growth inhibition call was “inactive”.
`C[C@H](CO)N1C[C@H](C)[C@H](CN(C)Cc2ccncc2)Oc2ccc(NC(=O)Nc3ccc(C(F)(F)F)cc3)cc2C1=O` was tested, and the growth inhibition call was “inactive”.
For `C[C@@H]1CN([C@H](C)CO)C(=O)c2cccc(NC(=O)Nc3ccc(C(F)(F)F)cc3)c2O[C@H]1CN(C)C(=O)Nc1ccccc1`, the growth inhibition call was “inactive”.
With `Cc1noc(C)c1S(=O)(=O)N(C)C[C@@H]1Oc2ccc(NC(=O)C3CC3)cc2CC(=O)N([C@@H](C)CO)C[C@@H]1C` the growth inhibition call was “inactive”.
For `C[C@@H]1CN([C@@H](C)CO)C(=O)c2cc(NC(=O)Nc3cccc4ccccc34)ccc2O[C@@H]1CN(C)Cc1ccc(C(F)(F)F)cc1`, the growth inhibition call was “inactive”.
In the case of `NCC1CCC(N)C(OC2C(N)CC(N)C(OC3OC(CO)C(O)C(N)C3O)C2O)O1` (stereo unspecified), the growth inhibition call is reported as “inactive”.
